Results on eight compounds are retold here after PubChem BioAssay (NCATS).

The structures appear in SMILES notation. “And” between values parts separate entries of the source, which are not always exact repeats. Equal values may be shown once. Inconclusive results are not listed. The source made the active and inactive calls. The call rests on the fitted dose curve; in most records, active means well fitted curve in the direction sought with a large enough effect; inconclusive means small, poorly fitted or top-dose-only effect, or another doubt; inactive means no such curve, though single readings can be large; an effect the other way counts as inactive or inconclusive.

The nature of test [1]: qHTS of pediatric cancer cell lines to identify multiple opportunities for drug repurposing: Primary screen for NB-EBc1 cells (AID 1347095). Further: potency means the concentration at half of the fitted maximal effect. The method in brief:
(§1)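 Plated cells (500-1,000 per well, growth media) were allowed to settle for 5 hours, treated with compound dilutions for 48 hours, then lysed with CellTiter-Glo for 15 min at room temperature before luminescence reading.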

Test [2] can be described thus: qHTS of pediatric cancer cell lines to identify multiple opportunities for drug repurposing: Primary screen for U-2 OS cells (AID 1347096). Further: nearly all actives have a fitted effect of over 50% in size. Further: potency means the concentration at half of the fitted maximal effect. The method in brief:
(§2)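 Viability after 48 h compound treatment at 37C, 500-1,000 cells/well, read as ATP luminescence with CellTiter-Glo. Primary screens used 11-point (MIPE, 0.78 nM-46 µM) or 8-point (NPC, 0.59 nM-46 µM) final concentrations; follow-up screens used 11-point dilutions.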
In general terms: In qHTS, concentration-response curves come from the screen itself.

Test [3] in a line: qHTS of pediatric cancer cell lines to identify multiple opportunities for drug repurposing: Primary screen for Saos-2 cells (AID 1347097). Further: nearly all actives have a fitted effect of over 40% in size. Further: potency means the concentration at half of the fitted maximal effect. In short, it runs like this: as §1
The nature of test [4]: qHTS of pediatric cancer cell lines to identify multiple opportunities for drug repurposing: Primary screen for SK-N-SH cells (AID 1347098). Further: nearly all actives have a fitted effect of over 65% in size. Further: potency means the concentration at half of the fitted maximal effect. In short, it runs like this: (§3)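 Cells (500-1,000/well) rested 5 h, then received compounds for 48 h; metabolically active cells were measured by CellTiter-Glo luminescence. Final concentrations spanned up to 46 µM (MIPE, 11-point) or 0.59 nM-46 µM (NPC, 8-point) in primary screens, 11-point in follow-ups.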

Test [5] can be described thus: qHTS of pediatric cancer cell lines to identify multiple opportunities for drug repurposing: Primary screen for NB1643 cells (AID 1347099). Further: nearly all actives have a fitted effect of over 50% in size. In short, it runs like this: as §1
Test [6] can be described thus: qHTS of pediatric cancer cell lines to identify multiple opportunities for drug repurposing: Primary screen for LAN-5 cells (AID 1347100). Further: potency means the concentration at half of the fitted maximal effect. In short, it runs like this: as §2
Test [7] is described as follows: qHTS of pediatric cancer cell lines to identify multiple opportunities for drug repurposing: Primary screen for BT-12 cells (AID 1347101). Further: nearly all actives have a fitted effect of over 25% in size. Further: potency means the concentration at half of the fitted maximal effect. In short, it runs like this:
as §3

A short description of test [8]: qHTS of pediatric cancer cell lines to identify multiple opportunities for drug repurposing: Primary screen for Rh18 cells (AID 1347102). Further: nearly all actives have a fitted effect of over 65% in size. The method in brief:
as §2

Test [9] in a line: qHTS of pediatric cancer cell lines to identify multiple opportunities for drug repurposing: Primary screen for OHS-50 cells (AID 1347103). Further: nearly all actives have a fitted effect of over 40% in size. Further: potency means the concentration at half of the fitted maximal effect. The method in brief:
as §3

A short description of test [10]: qHTS of pediatric cancer cell lines to identify multiple opportunities for drug repurposing: Primary screen for RD cells (AID 1347104). Further: nearly all actives have a fitted effect of over 55% in size. Further: potency means the concentration at half of the fitted maximal effect. In short, it runs like this:
as §1

A short description of test [11]: qHTS of pediatric cancer cell lines to identify multiple opportunities for drug repurposing: Primary screen for MG 63 (6-TG R) cells (AID 1347105). Further: nearly all actives have a fitted effect of over 50% in size. The method in brief:
as §1

Test [12] is described as follows: qHTS of pediatric cancer cell lines to identify multiple opportunities for drug repurposing: Primary screen for control Hh wild type fibroblast cells (AID 1347106).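 Further: series mostly up to about 46 µM; a drop in luminescence marks cytotoxicity and a rise apparent proliferation; nearly all actives have a fitted effect of over 55% in size.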 The method in brief: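 Cells (500-1,000/well) in growth media were settled 5 h at 37 degrees C, then given compounds for 48 h. Viability was read as CellTiter-Glo luminescence. Primary runs used MIPE at 11 points (0.78 nM-46 µM) and NPC at 8 points (0.59 nM-46 µM); follow-ups used 11 points.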

The nature of test [13]: qHTS of pediatric cancer cell lines to identify multiple opportunities for drug repurposing: Primary screen for Rh30 cells (AID 1347107). Further: series mostly up to about 46 µM; nearly all actives have a fitted effect of over 75% in size. The method in brief:
as §2

A short description of test [14]: qHTS of pediatric cancer cell lines to identify multiple opportunities for drug repurposing: Primary screen for Rh41 cells (AID 1347108).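 Further: series mostly up to about 46 µM; luminescence drop marks cytotoxic hits; nearly all actives have a fitted effect of over 70% in size.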 The method in brief:
as §1

Test [15] can be described thus: qHTS of pediatric cancer cell lines to identify multiple opportunities for drug repurposing: Confirmatory screen for A673 cells (AID 1347110). Further: nearly all actives have a fitted effect of over 65% in size. Further: potency means the concentration at half of the fitted maximal effect. In short, it runs like this:
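A673 cells at 500-1,000 cells/well were dosed 5 h after plating, in dilution series up to 46 uM final; primary runs used 8 or 11 points and confirmatory runs used 11 points. Viability was read by CellTiter-Glo luminescence after 48 h, against DMSO and 2.3 uM bortezomib controls.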

The nature of test [16]: qHTS of pediatric cancer cell lines to identify multiple opportunities for drug repurposing: Confirmatory screen for LAN-5 cells (AID 1347113). Further: nearly all actives have a fitted effect of over 65% in size. The method in brief: as §2
Test [17] in a line: qHTS of pediatric cancer cell lines to identify multiple opportunities for drug repurposing: Confirmatory screen for DAOY cells (AID 1347114). Further: nearly all actives have a fitted effect of over 65% in size. In short, it runs like this:
(§4)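 Viability measured as metabolically active cells via CellTiter-Glo luminescence following 48 hours of compound exposure, 11-point dilutions in confirmatory testing. 500-1,000 cells/well plated 5 hours before dosing; controls were DMSO and 2.3 µM bortezomib.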

The nature of test [18]: qHTS of pediatric cancer cell lines to identify multiple opportunities for drug repurposing: Confirmatory screen for SJ-GBM2 cells (AID 1347116). Further: nearly all actives have a fitted effect of over 60% in size. In short, it runs like this:
as §4

Test [19] can be described thus: qHTS of pediatric cancer cell lines to identify multiple opportunities for drug repurposing: Confirmatory screen for NB1643 cells (AID 1347109). Further: nearly all actives have a fitted effect of over 45% in size. In short, it runs like this: as §2
Test [20] is described as follows: qHTS of pediatric cancer cell lines to identify multiple opportunities for drug repurposing: Confirmatory screen for SK-N-MC cells (AID 1347111).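 Further: cells exposed to compound for 48 h before the readout; nearly all actives have a fitted effect of over 70% in size.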 In short, it runs like this:
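SK-N-MC cells at 500-1,000 cells/well in growth media were pre-incubated 5 h, then exposed to compounds at 11-point dilutions for 48 h at 37 degrees C, 5% CO2. Viability was read as CellTiter-Glo luminescence.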

For `CNNCc1ccc(C(=O)NC(C)C)cc1`, the Potency entry in test [1], in [2], in [3], in test [4], in test [5] and in [6] was “inactive” each time. Also, the Potency result in test [7], in [8], in [9], in [10], in test [11] and in [12] was “inactive” each time. In addition, the Potency result in [13], in [14], in [16], in [17] and in test [18] was “inactive” each time. The Potency in test [15] was 10.4 µM (active).

In the case of `CCn1cc(C(=O)O)c(=O)c2cc(F)c(N3CCNCC3)nc21`, the Potency entry in [1], in test [2], in test [3], in [4], in test [5] and in test [6] was “inactive” throughout. For the same compound, the Potency result in test [7], in test [8], in [9], in [10], in test [11] and in test [12] was “inactive” throughout. For the same compound, the Potency result in [14] was “inactive”.

On to `CC(N)C12CC3CC(CC(C3)C1)C2` (configuration not stated), for which the Potency entry in test [1], in [2], in test [3], in [4], in test [5] and in [6] was “inactive” each time. For the same compound, the Potency entry in test [7], in test [8], in test [9], in test [10], in test [11] and in test [12] was “inactive” throughout. In addition, the Potency entry in test [13] and in test [14] was “inactive” each time.

Turning to `CC[C@H](NC(C)C)[C@H](O)c1ccc(O)c2[nH]c(=O)ccc12`, the Potency entry in [1], in test [2], in test [3], in [4], in test [5] and in test [6] was “inactive” each time. The Potency entry in test [7], in test [8], in [9], in test [10], in [11] and in test [12] was “inactive” throughout. In addition, the Potency result in [14] was “inactive”.

Consider `O=C(O)c1cccnc1`, for which the Potency entry in test [1], in [2], in [3], in test [4], in [5] and in [6] was “inactive” each time. Moreover, the Potency entry in test [7], in [8], in test [9], in test [10], in [11] and in test [12] was “inactive” throughout. Moreover, the Potency result in [13] and in [14] was “inactive” throughout.

With `O=c1oc2c(O)c(O)cc3c(=O)oc4c(O)c(O)cc1c4c23`, the Potency result in test [1], in test [2], in test [3], in test [4], in test [5] and in [6] was “inactive” throughout. Also, the Potency entry in test [8], in test [9], in test [11], in test [12], in test [13] and in test [14] was “inactive” in each case.

For `CCCCOc1ccc(CC(=O)NO)cc1`, the Potency is 18.7 µM (active) in test [1]; 26.6 µM (active) in test [2]; 23.5 µM (active) in test [3]; 19.2 µM (active) in test [4]; 23.5 µM (active) in test [6]; 15 µM (active) and 26.4 µM (active) in test [10]. In addition, the Potency result in [7], in test [11], in test [12], in test [13], in test [19] and in [15] was “inactive” in each case. The Potency result in test [20], in [16], in test [17] and in [18] was “inactive” throughout.

As for `NC(N)=NC(N)=NCCc1ccccc1`, the Potency result in [1], in test [2], in test [3], in [4], in test [5] and in test [6] was “inactive” each time. Besides, the Potency result in [8], in [11], in [12] and in test [13] was “inactive” throughout. In addition, the Potency in test [7] was 19.3 µM (active); in test [9] it was 11 µM (active) and 3.85 µM (active).
